# Results filed as inconclusive are left out. A number with no mark means an inactive call. The call rests on the fitted dose curve; in most records, active means well fitted curve in either direction with a large enough effect (not every such curve was filed as active); inconclusive means small, poorly fitted or top-dose-only effect, or another doubt; inactive means flat fitted curve, though single readings scatter.
# Experiment: AP1 Signaling Pathway (AID 357)
# Conditions: ME-180 AP-1-bla reporter, EGF-induced, beta-lactamase ratio, 5 h; at 17.2 µM (top of the series) unless noted
# Outline: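 AP-1-bla ME-180 cells with beta-lactamase reporter under AP-1 response element, stimulated with EC50 EGF; compounds titrated, 5 hours at 37 degrees Celsius. CCF4 read at 460/530 nm ratio; positive and negative modulators judged by AC50.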
# On the % scale 0 is the no-effect control and ±100 the full control effect.
row,Compound,"activity change, negative = inhibition"
1,CSc1nc2[nH]c3c(c2c2nnnn12)CCCC3,-20.6%
2,COc1ccccc1NC(=O)C1=C(C)NC(SCC(=O)c2ccc(C)cc2)=C(C#N)C1c1ccco1 (stereo not given),-8.91%
3,Oc1ccc(Br)cc1-c1cc(-c2ccccc2F)[nH]n1,13.3%
4,NC(Cc1ccc(Oc2ccc(O)cc2)cc1)C(=O)O (stereo not given),-2.36%
5,CC(C)(C)c1cccc(/C=N/O)c1O,-17.8%
6,COC(=O)c1ccc(Oc2nc3ccccc3n3c(C)nnc23)cc1,13%
7,CCCCC(=O)C1CCN(Cc2ccccc2)CC1,4.33%
8,Cn1c(Cl)cnc1C1CC(=O)c2cc(Cl)ccc2O1 (stereo not given),14.1%
9,COC(=O)c1cc(=O)n2c(-c3ccc(OC)cc3)csc2n1,-2.63%
10,Cn1c(=O)c2c(nc(NCc3ccco3)n2Cc2ccc(Cl)cc2Cl)n(C)c1=O,4.86%
11,CCCCCNc1nc(N2CCCC2)c2c(c1C#N)CCN(C)C2,3.36%
12,CCn1c(SCC(=O)N2CCOCC2)nc2sc3c(c2c1=O)CCCC3,-8.7%
13,COC(=O)c1sc2nc(N3CCCCC3)c3c(c2c1N)CC(C)(C)N(C)C3,21%
14,COc1ccccc1C1(CC(=O)N2CCOCC2)CCOC(C(C)C)C1 (stereo not given),3.63%
15,CCOC(=O)N1CC=C2C(C#N)=C(N)C(C#N)(C#N)[C@H](c3cccs3)[C@H]2C1,6.03%
16,O=C(Nc1nc(NC(=O)c2ccco2)n(-c2ccccc2)n1)c1ccccc1,-13.5%
17,CCOC(=O)C1=C(C)NC(SCC(=O)Nc2nc(C)cs2)=C(C#N)C1c1cccs1 (stereo not given),-22.9%
18,CCOC(=O)c1[nH]c2ccc(F)cc2c1N=C(C)N(CC)CC,4.09%
19,O=c1c2ccccc2[nH]c(=S)n1CCN1CCC(=C(c2ccc(F)cc2)c2ccc(F)cc2)CC1,10.4%
20,Cn1c(=O)c2c(nc(Br)n2CCSc2nc3ccccc3o2)n(C)c1=O,5.24%

row,Compound,"activity change, negative = inhibition"
1,Cc1cc2c(c(=O)n1Cc1ccccn1)C(c1ccc3c(c1)OCO3)C(C#N)=C(N)O2 (stereo not given),-7.52%
2,CCOC(=O)c1[nH]c2ccc(Br)cc2c1NC(=O)CNC,18.8%
3,CCC12CN3CC(CC)(CN(C1)C3c1c(O)ccc3ccccc13)C2=O (stereo not given),2.68%
4,CCOC(=O)c1nc(N)c(C(=O)OCC)[nH]1,8.92%
5,COc1ccc(C2/C(=C(\O)c3ccc4c(c3)OCCO4)C(=O)C(=O)N2CCCN(C)C)cc1 (stereo not given),8.31%
6,CC(C)Sc1nnc2n(CCc3ccccc3)c(=O)c3c4c(sc3n12)COC(C)(C)C4,-19.5%
7,OCCNc1nc(-c2ccccc2)c2ccccc2n1,-11.6%
8,CNC(=O)CC(C(=O)O)c1ccc(OC(C)C)cc1 (stereo not given),5.59%
9,Nc1ccc2oc3ncccc3c(=O)c2c1,7.58%
10,CN=C(c1ccco1)n1c(=S)nc(-c2ccco2)n(C)c1=S,10.9%
11,COc1cc(OC)cc(C(=O)N2CCC(N3CCCCCC3)CC2)c1,-0.714%
12,Cc1ccc(S(=O)(=O)N2CCC(N3CCCCCC3)CC2)cc1,15.1%
13,CCCOc1ccc(C(C)=O)cc1CSCCC#N,-12.7%
14,O=C(O)CC(NCc1ccco1)C(=O)OCC1CCCO1 (stereo not given),11.5%
15,CC(C)(C)NCc1cc2ccccc2[nH]c1=O,-4.82%
16,CCCOc1ccc(Cc2nn[nH]n2)cc1,6.52%
17,COc1ccc(-c2nc3c(Br)c(N)c(Br)cc3o2)cc1,4.22%
18,COC(=O)C1=C(C)OC(N)=C(C#N)C1c1ccc(OC)c(OC)c1OC (stereo not given),11.2%
19,O=C(NCc1ccco1)c1cnn2c(C(F)(F)F)cc(-c3ccco3)nc12,-3.32%
20,Cc1ccc2cc(CN(C(=O)c3ccco3)c3ccccc3C)c(=O)[nH]c2c1,-25.5%

# Experiment: Stat Signaling Pathway (AID 446);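 further: ME-180 cervical cancer cells given 40 pM IL-6 alongside compound; SIE-controlled beta-lactamase reporter measured as 460/530 nm FRET emission ratio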
# Conditions: ME-180 SIE beta-lactamase reporter, IL-6 stimulated, 5 h; at 17.2 µM (top of the series) unless noted
# Outline: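 Reporter line: ME-180 cervical carcinoma, SIE-beta-lactamase. Treatment: compound with 40 pM IL-6, 5 hrs, 37 C, in low-serum OPTI-MEM with 10 mM HEPES pH 7.3. Detection: 460/530 nm fluorescence.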
row,Compound,"activity, negative = inhibition"
1,CSc1nc2[nH]c3c(c2c2nnnn12)CCCC3,-10.8%
2,COc1ccccc1NC(=O)C1=C(C)NC(SCC(=O)c2ccc(C)cc2)=C(C#N)C1c1ccco1 (stereo not given),-6.63%
3,Oc1ccc(Br)cc1-c1cc(-c2ccccc2F)[nH]n1,-0.726%
4,NC(Cc1ccc(Oc2ccc(O)cc2)cc1)C(=O)O (stereo not given),-1.48%
5,CC(C)(C)c1cccc(/C=N/O)c1O,-5.38%
6,COC(=O)c1ccc(Oc2nc3ccccc3n3c(C)nnc23)cc1,4.74%
7,CCCCC(=O)C1CCN(Cc2ccccc2)CC1,3.33%
8,Cn1c(Cl)cnc1C1CC(=O)c2cc(Cl)ccc2O1 (stereo not given),0.321%
9,COC(=O)c1cc(=O)n2c(-c3ccc(OC)cc3)csc2n1,5.85%
10,Cn1c(=O)c2c(nc(NCc3ccco3)n2Cc2ccc(Cl)cc2Cl)n(C)c1=O,-17.6%
11,CCCCCNc1nc(N2CCCC2)c2c(c1C#N)CCN(C)C2,-7.71%
12,CCn1c(SCC(=O)N2CCOCC2)nc2sc3c(c2c1=O)CCCC3,-6.44%
13,COC(=O)c1sc2nc(N3CCCCC3)c3c(c2c1N)CC(C)(C)N(C)C3,9.93%
14,COc1ccccc1C1(CC(=O)N2CCOCC2)CCOC(C(C)C)C1 (stereo not given),-0.0907%
15,CCOC(=O)N1CC=C2C(C#N)=C(N)C(C#N)(C#N)[C@H](c3cccs3)[C@H]2C1,-16%
16,O=C(Nc1nc(NC(=O)c2ccco2)n(-c2ccccc2)n1)c1ccccc1,-22.6%
17,CCOC(=O)C1=C(C)NC(SCC(=O)Nc2nc(C)cs2)=C(C#N)C1c1cccs1 (stereo not given),-27.7%
18,CCOC(=O)c1[nH]c2ccc(F)cc2c1N=C(C)N(CC)CC,5.12%
19,O=c1c2ccccc2[nH]c(=S)n1CCN1CCC(=C(c2ccc(F)cc2)c2ccc(F)cc2)CC1,-6.03%
20,Cn1c(=O)c2c(nc(Br)n2CCSc2nc3ccccc3o2)n(C)c1=O,10.5%

row,Compound,"activity, negative = inhibition"
1,Cc1cc2c(c(=O)n1Cc1ccccn1)C(c1ccc3c(c1)OCO3)C(C#N)=C(N)O2 (stereo not given),-11.7%
2,CCOC(=O)c1[nH]c2ccc(Br)cc2c1NC(=O)CNC,-1.05%
3,CCC12CN3CC(CC)(CN(C1)C3c1c(O)ccc3ccccc13)C2=O (stereo not given),-7.82%
4,CCOC(=O)c1nc(N)c(C(=O)OCC)[nH]1,6.9%
5,COc1ccc(C2/C(=C(\O)c3ccc4c(c3)OCCO4)C(=O)C(=O)N2CCCN(C)C)cc1 (stereo not given),2.89%
6,CC(C)Sc1nnc2n(CCc3ccccc3)c(=O)c3c4c(sc3n12)COC(C)(C)C4,-3.01%
7,OCCNc1nc(-c2ccccc2)c2ccccc2n1,-4.38%
8,CNC(=O)CC(C(=O)O)c1ccc(OC(C)C)cc1 (stereo not given),5.76%
9,Nc1ccc2oc3ncccc3c(=O)c2c1,-3.84%
10,CN=C(c1ccco1)n1c(=S)nc(-c2ccco2)n(C)c1=S,15.6%
11,COc1cc(OC)cc(C(=O)N2CCC(N3CCCCCC3)CC2)c1,0.747%
12,Cc1ccc(S(=O)(=O)N2CCC(N3CCCCCC3)CC2)cc1,10.2%
13,CCCOc1ccc(C(C)=O)cc1CSCCC#N,85.5%
14,O=C(O)CC(NCc1ccco1)C(=O)OCC1CCCO1 (stereo not given),-1.58%
15,CC(C)(C)NCc1cc2ccccc2[nH]c1=O,3.71%
16,CCCOc1ccc(Cc2nn[nH]n2)cc1,2.28%
17,COc1ccc(-c2nc3c(Br)c(N)c(Br)cc3o2)cc1,8.24%
18,COC(=O)C1=C(C)OC(N)=C(C#N)C1c1ccc(OC)c(OC)c1OC (stereo not given),8.15%
19,O=C(NCc1ccco1)c1cnn2c(C(F)(F)F)cc(-c3ccco3)nc12,10.1%
20,Cc1ccc2cc(CN(C(=O)c3ccco3)c3ccccc3C)c(=O)[nH]c2c1,-12.8%
